The values that follow come from the supplement of paper PMC4709259.

In assay [1] the test system is Jurkat. The assay is described as follows: mean cell size (FSC-A) relative to DMSO control (fraction of control); higher = larger cells. The conditions noted are these: 48 h. An outline of the steps:
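Jurkat cells at 600 cells/µl were incubated for 1 h and then treated for 48h with the Enzo Screen-Well FDA Approved Drug Library v2.0 at 25µM, with DMSO at 0.9% (v/v) final. Compounds that reduced counts below 20% of controls were retested in 10-fold dilutions down to 25nM. Cell count and mean cell size, taken as forward scatter area, were measured by flow cytometry relative to solvent-only controls. Each plate carried 6-12 controls, and values are means of 3 biological replicates.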

Assay [2] has as its system Jurkat. The experiment in a line: cell count relative to DMSO control (fraction of control); higher = more cells (less growth inhibition). The settings on record: 48 h.

Counter-ions that a name gives are not always drawn. ± gives the standard deviation.

`CCCCS(=O)(=O)N[C@@H](Cc1ccc(OCCCCC2CCNCC2)cc1)C(=O)O` [Tirofiban·HCl] (concentration: 25 µM) came in with a mean cell size in assay [1] of 0.937 ± 0.023. In assay [2], the cell count was determined as 1.01 ± 0.08.
Regarding `CCN(CC)C(=O)C1(c2ccccc2)CC1CN` (stereo not given) [Milnacipran·HCl] (concentration: 25 µM), the mean cell size in assay [1] came to 0.977 ± 0.032. Besides, the cell count in assay [2] is 0.792 ± 0.1.
In turn, `CCCCCCCCc1ccc(CCC(N)(CO)CO)cc1` [Fingolimod] (concentration: 25 µM) gave a mean cell size in assay [1] of 1.03 ± 0.035. In assay [2], the cell count was 0.953 ± 0.12.
With `COc1cc(C(=O)NCc2ccc(OCCN(C)C)cc2)cc(OC)c1OC` [Trimethobenzamide·HCl] (concentration: 25 µM), the mean cell size in assay [1] was determined as 0.9923 ± 0.0096. Besides, the cell count in assay [2] was 1.07 ± 0.057.
In assay [1], `C[C@H](CCC(=O)O)[C@H]1CC[C@H]2[C@@H]3[C@H](O)C[C@@H]4C[C@H](O)CC[C@]4(C)[C@H]3CC[C@]12C` [Chenodiol (Chenodeoxycholic Acid)] (concentration: 25 µM) registered a mean cell size of 0.946 ± 0.037. The same compound returned a cell count in assay [2] of 0.838 ± 0.13.
The like results for `CC(C)NCC(O)COc1ccc(CC(N)=O)cc1` (racemic) [(±)-Atenolol] (concentration: 25 µM) were, in that order, 0.836 ± 0.018 and 1.14 ± 0.087.
In assay [1], `O=P(O)(O)C(O)(Cn1ccnc1)P(=O)(O)O` [Zoledronic Acid Monohydrate] (concentration: 25 µM) had a mean cell size of 0.938 ± 0.031. Moreover, the cell count in assay [2] is 0.296 ± 0.11.
Turning to `CC(=O)OCC[N+](C)(C)C` [Acetylcholine Chloride] (concentration: 25 µM), in assay [1], the mean cell size was 0.999 ± 0.056. This compound also registered a cell count in assay [2] of 0.68 ± 0.19.
The matching figures for `Clc1ccc(COC(Cn2ccnc2)c2ccc(Cl)cc2Cl)c(Cl)c1` (stereo not given) [Miconazole] (concentration: 25 µM): 0.976 ± 0.04 and 0.586 ± 0.11.
In assay [1], `Cc1c(-c2ccccc2)oc2c(C(=O)OCCN3CCCCC3)cccc2c1=O` [Flavoxate·HCl] (concentration: 25 µM) showed a mean cell size of 1.01 ± 0.057. Further, in assay [2], the cell count was 1.01 ± 0.062.
On to `C[C@@H](NCCCc1cccc(C(F)(F)F)c1)c1cccc2ccccc12` [Cinacalcet·HCl] (concentration: 25 µM), for which the mean cell size in assay [1] turned out to be 1.03 ± 0.051. The same compound gave a cell count in assay [2] of 0.577 ± 0.089.
As to `CC1(C)O[C@@H]2C[C@H]3[C@@H]4CCC5=CC(=O)C=C[C@]5(C)[C@H]4[C@@H](O)C[C@]3(C)[C@]2(C(=O)CO)O1` [Desonide] (concentration: 25 µM), the mean cell size in assay [1] stood at 0.948 ± 0.027. The same compound yielded a cell count in assay [2] of 0.857 ± 0.014.
`CC(C(=O)O)c1cccc(C(=O)c2ccccc2)c1` (stereo not given) [Ketoprofen] (concentration: 25 µM): in assay [1], the mean cell size is 0.929 ± 0.0063. The compound also had a cell count in assay [2] of 0.722 ± 0.029.
In assay [1], `C[N+](C)(C)C[C@H](O)CC(=O)[O-]` [Levocarnitine] (concentration: 25 µM) had a mean cell size of 0.938 ± 0.013. The cell count in assay [2] was found to be 1.01 ± 0.099.
The matching figures for `CC1(C)S[C@@H]2[C@H](NC(=O)[C@H](N)c3ccc(O)cc3)C(=O)N2[C@H]1C(=O)O` [Amoxicillin] (concentration: 25 µM): 0.988 ± 0.012 and 0.866 ± 0.063.
The matching figures for `Nc1nc(=O)n([C@@H]2CS[C@H](CO)O2)cc1F` [Emtricitabine] (concentration: 25 µM): 1.03 ± 0.019 and 0.581 ± 0.14.
The matching figures for `Cc1nc2n(c(=O)c1CCN1CCC(c3noc4cc(F)ccc34)CC1)CCCC2O` (stereo not given) [Paliperidone] (concentration: 25 µM): 0.985 ± 0.043 and 1.06 ± 0.063.
As for `Cc1c(OCC(F)(F)F)ccnc1C[S+]([O-])c1nc2ccccc2[nH]1` (stereo not given) [Lansoprazole] (concentration: 25 µM), the mean cell size in assay [1] was 0.927 ± 0.027. Moreover, the cell count in assay [2] was 0.617 ± 0.01.
`C=C1/C(=C\C=C2/CCC[C@]3(C)[C@@H]([C@H](C)/C=C/[C@@H](O)C4CC4)CC[C@@H]23)C[C@@H](O)C[C@@H]1O` [Calcipotriene] (concentration: 25 µM) came in with a mean cell size in assay [1] of 0.933 ± 0.064. This compound also displayed a cell count in assay [2] of 0.654 ± 0.08.
The matching figures for `CN(C)CC[C@@H](c1ccc(Cl)cc1)c1ccccn1` [Dexchlorpheniramine Maleate] (concentration: 25 µM): 0.964 ± 0.033 and 0.526 ± 0.17.
As for `CCCc1cc(=O)[nH]c(=S)[nH]1` [Propylthiouracil] (concentration: 25 µM), in assay [1], the mean cell size was 1.02 ± 0.048. Besides, the cell count in assay [2] came out at 0.981 ± 0.1.
In turn, `c1ccc2c(CC3=NCCN3)cccc2c1` [Naphazoline·HCl] (concentration: 25 µM) came in with a mean cell size in assay [1] of 0.94 ± 0.024. This compound also had a cell count in assay [2] of 0.864 ± 0.024.
The matching figures for `O=C(CCCCCCC(=O)Nc1ccccc1)NO` [Vorinostat] (concentration: 250 nM): 0.947 ± 0.035 and 0.71 ± 0.048.
In turn, `CC#C[C@]1(O)CC[C@H]2[C@@H]3CCC4=CC(=O)CCC4=C3[C@@H](c3ccc(N(C)C)cc3)C[C@@]21C` [Mifepristone] (concentration: 25 µM) had a mean cell size in assay [1] of 0.903 ± 0.021. The cell count in assay [2] turned out to be 0.424 ± 0.054.
The like results for `N#Cc1ccc(C(c2ccc(C#N)cc2)n2cncn2)cc1` [Letrozole] (concentration: 25 µM) were, in that order, 1.01 ± 0.028 and 0.798 ± 0.019.
